Test results from PubChem BioAssay AID504834 (National Center for Advancing Translational Sciences (NCATS), 2011).
Among all 320,000 compounds or so, about 22,000 (6.9%) were called active. Where a call stands in place of a potency, no number is given. Inconclusive results (about 27%) are left out. The sample holds actives, similar compounds and a random draw of the others, so the mix is not that of the screen. Calls follow the shape of the dose curve; as a rule, active = well fitted inhibition curve with a large enough effect; inconclusive = small, poorly fitted or top-dose-only effect, or another doubt; inactive = no such curve, though single readings can be large or run the other way.

Assay: Primary qHTS for delayed death inhibitors of the malarial parasite plastid, 96 hour incubation
Settings: P. falciparum luciferase reporter growth; series mostly up to 28.7 µM
In short: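 Compounds incubated with erythrocytes infected by luciferase-expressing P. falciparum (2% hematocrit, 0.05% parasitemia final) for 96 hours, 37 C in 5% CO2. Growth inhibition scored as decreased luciferase luminescence.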
Potency is read from the fitted curve at half-maximal effect.

Row | SMILES | Potency
1 | Cc1cccc(C(=O)NCCCN(C)CCCNC(=O)c2cccc(C)c2)c1 | inactive
2 | NC1=NC[C@@H](Cc2ccc(O)cc2)N1CC1CCCCC1 | 2.33 µM (active)
3 | CCc1noc(C)c1C(=O)N1CCN(S(=O)(=O)c2cccc(C(F)(F)F)c2)CC1 | inactive
4 | CCOc1ccc(CN(C)C(=O)c2ccc(=O)[nH]c2)cc1 | inactive
5 | CC(=O)N1N=C(c2ccccc2)OC1c1cccnc1 (stereo unspecified) | inactive
6 | CCc1ccccc1NC(=O)/C(=C/c1ccccc1)c1ccccc1 | 8.28 µM (active)
7 | C[N+]1(C)CCOC(O)(c2ccc(-c3ccc(C4(O)C[N+](C)(C)CCO4)cc3)cc2)C1 (stereo unspecified) | 5.86 µM (active)
8 | Cc1ccc(-n2ncc3c(=O)n(-c4ccc(C)c(C)c4)c(-c4ccco4)nc32)cc1 | 9.28 µM (active)
9 | COc1ccc(N2C(=O)NC(NS(=O)(=O)c3ccc(Cl)cc3)(C(F)(F)F)C2=O)cc1 (stereo unspecified) | inactive
10 | Cc1ccc(CSc2ccc(S(=O)(=O)N3CCCCC3)cn2)cc1 | inactive
11 | CCOC(=O)C1=C(c2ccccc2)NC(=O)NC1c1cc(OCC)c(O)c([N+](=O)[O-])c1 (stereo unspecified) | inactive
12 | Cc1cccc(OP(=O)(Oc2cccc(C)c2)OC(c2ccccc2)C(F)(F)F)c1 (stereo unspecified) | 13.1 µM (active)
13 | Cc1ccc(-c2cc(C(=O)NN)n[nH]2)o1 | inactive
14 | O=C(CNCc1ccco1)Nc1cc(S(=O)(=O)N2CCOCC2)ccc1N1CCCC1 | inactive
15 | CCCc1nnc(NC(=O)CCC(=O)NC2CC2)s1 | inactive
16 | Cc1ccsc1C(=O)NCCc1ccco1 | inactive
17 | CC(=O)N=c1ncn(CC(COC(C)=O)OC(C)=O)c2nc[nH]c12 (stereo unspecified) | 7.38 µM (active)
18 | CCN(CC)S(=O)(=O)c1ccc(N2CCOCC2)c(C(=O)O)c1 | inactive
19 | Cc1ccccc1Nc1c([N+](=O)[O-])ccc2nonc12 | inactive
20 | Cc1csc(NC(=O)CSc2nnc(-c3cccnc3)o2)n1 | inactive
21 | COc1ccc(C(CC(=O)O)NC(=O)Cc2ccccc2)cc1 (stereo unspecified) | 2.94 µM (active)
22 | O=C(CN1CCCCCC1)Nc1ccc(Br)cc1Br | inactive
23 | COc1ccc(C(=O)NC2=NCCS2)c(OC)c1 | inactive
24 | COc1ccc(Cc2nnnn2CC(=O)O)cc1 | 1.65 µM (active)
25 | CC(=O)CC[C@@H](C)O[C@@H]1OC(C)[C@H](O)CC1O (stereo partly specified) | inactive
26 | CCC(=O)Nc1ccc(Nc2nc(Cl)nc(Nc3ccc(NC(=O)CC)cc3)n2)cc1 | inactive

Row | SMILES | Potency
27 | COc1cccc(CNC(=O)c2nnn(CC(=O)Nc3cc(Cl)ccc3C)c2N)c1 | 3.7 µM (active)
28 | Cc1cc(Cl)c2oc(C(=O)N(C)C(C)c3ccccn3)c(C)c2c1 (stereo unspecified) | inactive
29 | CCC(NC(=O)C1CCCC1)c1ccc(C)cc1 (stereo unspecified) | inactive
30 | O=C(c1cc(-c2ccc(Cl)cc2)on1)N1CCN(c2ccccc2)CC1 | inactive
31 | Cc1[nH]c2ccc(C(=O)N3CCN(C)CC3)cc2c1C | inactive
32 | CN1C(=O)c2ccc(C(=O)Nc3ccc(Br)cn3)cc2C1=O | inactive
33 | Cc1ccc2nc(N3CCN(C(=O)c4ccco4)CC3)sc2c1 | inactive
34 | Cc1nc(-c2ccc(F)cc2)c(CC(=O)N2CCN(S(=O)(=O)c3ccc(F)cc3)CC2)s1 | 13.1 µM (active)
35 | O=C(O)CSCC(=O)Nc1ccc(C(F)(F)F)cc1 | inactive
36 | O=C(NCc1cccs1)c1ccc(CS(=O)Cc2ccccc2Cl)o1 (stereo unspecified) | inactive
37 | Cc1cc(=O)oc2ccc(OCC(=O)O)cc12 | inactive
38 | c1ccc(CCNC2CCCCCC2)cc1 | inactive
39 | Cc1ccc2c(c1)N(CC(=O)N1CCCC(C)C1)C(=O)CO2 (stereo unspecified) | inactive
40 | Cc1cc(-c2nnc(SCC(=O)Nc3ccc(S(N)(=O)=O)cc3)n2N)n[nH]1 | inactive
41 | COc1ccccc1C(=O)NC(=O)COC(=O)C1CC1 | inactive
42 | Cc1ccc(Cl)c(OCC(=O)NN2CCN(C)CC2)c1 | inactive
43 | COc1ccc(C(=O)NCC2CCCCC2)cc1S(=O)(=O)N1CCCC1 | inactive
44 | O=C(O)[C@@H](S)[C@H](S)C(=O)O | 1.69 µM (active)
45 | Cc1ccc(C2SCC(=O)N2c2ccccc2)cc1 (stereo unspecified) | inactive
46 | Cc1ccc(CN(CC(=O)NC2CCCCC2)C(=O)c2csnn2)cc1 | inactive
47 | CC(C)C(NC(=O)C1CCC(C(C)(C)C)CC1)C(=O)NCCCN1CCCCC1 (stereo unspecified) | 13.1 µM (active)
48 | Cc1ccc(S(=O)(=O)N(C)C)cc1NC(=O)COC(=O)/C=C/c1cccs1 | inactive
49 | CCOC(=O)c1cc(S(=O)(=O)NCCc2ccc(OC)c(OC)c2)cn1C | 13.1 µM (active)
50 | Nc1cccc(S(=O)(=O)Nc2ccc(SC(F)F)cc2)c1 | inactive
51 | CCc1ccccc1NC(=O)NCCN1CCCCC1 | inactive
52 | COc1ccc(CCNC(=O)CS(=O)(=O)Cc2nc(-c3ccc(C)cc3)oc2C)cc1OC | inactive

Row | SMILES | Potency
53 | CC(NC(=O)c1cc(=O)[nH]c2ccccc12)c1ccc(F)cc1F (stereo unspecified) | inactive
54 | COc1ccccc1-n1ccnc(SCC(=O)NC2CCCCC2)c1=O | inactive
55 | COc1ccc(C(C(=O)NC2CCCCC2)N(C(=O)c2snc(C(N)=O)c2N)c2ccccc2OC)cc1 (stereo unspecified) | inactive
56 | Cc1nc(-c2ccc(Cl)cc2)sc1C1(C)CC(c2ccccc2F)=NO1 (stereo unspecified) | inactive
57 | CCN(CC)CCNC(=O)c1ccc(NC(=O)c2cc(-c3ccncc3)nc3ccccc23)cc1 | 8.28 µM (active)
58 | C=CCN1C2CCCC1CC(NC(=S)Nc1cccc(OC)c1)C2 (stereo unspecified) | inactive
59 | COc1ccc(C(=O)Nc2sc(C)c(C)c2CN2CCOCC2)cc1 | inactive
60 | N#Cc1cccc(NC(=O)CCC2CCCC2)c1 | inactive
61 | CC(=O)NC(=O)c1ccccc1O | 5.36 µM (active)
62 | CCOC(=O)c1[nH]c2ccc(OC)cc2c1NC(=O)CCN1CCN(Cc2ccccc2)CC1 | inactive
63 | CC1(C)CC(=O)C(N=Nc2c(F)cccc2F)=C(O)C1 | inactive
64 | Cc1cc(NC(=O)CCS(=O)(=O)c2ccc(F)cc2)no1 | inactive
65 | COc1ccccc1NC(=O)Nc1nc(CC(=O)Nc2ccccc2F)cs1 | inactive
66 | O=C1CCC(C(=O)N2CCCCO2)CN1Cc1cccc(C(F)(F)F)c1 (stereo unspecified) | inactive
67 | Cc1ccccc1N1CCN(CCCOc2ccc3c(C)cc(=O)oc3c2)CC1 | inactive
68 | C/C(=N\NC(=S)NCc1ccccc1)c1ccc(Cl)cc1 | inactive
69 | CCOc1ccc(NC(=O)CCC(=O)N/N=C/c2ccc([N+](=O)[O-])s2)cc1 | 4.15 µM (active)
70 | CCc1ccc(C(=O)NN=C2CCCCCC2)s1 | inactive
71 | CN(C)C(CNC(=O)c1ccc(OCc2cn3ccccc3n2)cc1)c1ccco1 (stereo unspecified) | inactive
72 | O=C(Nc1ccccn1)C1CCN(S(=O)(=O)c2ccccc2)CC1 | inactive
73 | Cc1cccc(C)c1NC(=O)CSc1nnc(-c2ccccc2)n1Cc1ccc2c(c1)OCO2 | inactive
74 | COc1cc(-c2cc(C(=O)OCC(=O)Nc3ccc4c(c3)OCO4)c3ccccc3n2)cc(OC)c1OC | inactive
75 | O=C(OCC(=O)N1CCc2ccccc21)C1CCCN1S(=O)(=O)c1ccc(Cl)cc1 (stereo unspecified) | inactive
76 | CCN(CC)S(=O)(=O)c1cc(C(=O)Nc2cc(S(=O)(=O)N3CCOCC3)ccc2N2CCCC2)ccc1F | 2.62 µM (active)
77 | Cc1cccc(-n2ncc(Cl)c(Cl)c2=O)c1 | inactive
78 | CCc1cccc(CC)c1NC(=S)Nc1ccc2cn[nH]c2c1 | inactive

Row | SMILES | Potency
79 | CCCCn1c(N)c(N(CC)C(=O)c2ccccc2C(F)(F)F)c(=O)[nH]c1=O | inactive
80 | Cc1cc2cc(CNC(=O)c3cccs3)ccc2[nH]1 | inactive
81 | CCOC(=O)C1CCN(C(=O)COC(=O)C2CCN(S(=O)(=O)c3ccc4c(c3)OCCO4)CC2)CC1 | inactive
82 | Cc1ccc(NC(=O)CSc2sc3c(O)cc(=O)[nH]c3c2C#N)cc1C | inactive
83 | CCC(CC)C(=O)Nc1cccc(C(=O)N2CCCC2)c1 | 8.28 µM (active)
84 | COc1cc(C2C(C(=O)c3ccco3)=C(O)C(=O)N2c2cc(C)on2)ccc1OCc1ccccc1 (stereo unspecified) | inactive
85 | Cc1cccc(N2CCN(C(=O)c3cnn4c(C(F)F)cc(-c5ccccc5)nc34)CC2)c1C | inactive
86 | CCOC(=O)c1c(S(=O)(=O)Nc2cccc(Cl)c2)c(C)n(C)c1C | 10.4 µM (active)
87 | CCCCn1c(N)c(N(CC(C)C)C(=O)c2cnc(C)cn2)c(=O)[nH]c1=O | inactive
88 | CCOC(=O)CNc1nc2ccccc2n2c(C)nnc12 | inactive
89 | CC(C)c1ccc(S(=O)(=O)NC2CCCC2)cc1 | inactive
90 | Cn1nccc1NS(=O)(=O)c1ccc(F)cc1 | inactive
91 | Cc1nn(Cc2ccccc2)c(C)c1NS(=O)(=O)c1ccccc1 | 10.4 µM (active)
92 | COc1cccc(N(C(=O)C2COc3ccccc3O2)C(C(=O)NC2CCCCC2)c2ccc(O)cc2)c1 (stereo unspecified) | inactive
93 | CCc1cccc(CC)c1NC(=S)NCc1ccc2[nH]c(C)cc2c1 | 2.62 µM (active)
94 | CC(=O)O[C@H]1CC[C@@]2(C)[C@@H](CC[C@@H]3[C@@H]2CC[C@]2(C)[C@@H](C(C)(C)O)C[C@@H]32)C1 | inactive
95 | COc1cc(OC)c(NS(=O)(=O)c2cn(C)cn2)cc1Cl | inactive
96 | CCN1CCC2(CCN(Cc3cn[nH]c3-c3ccc(OC)c(F)c3)C2)C1 (stereo unspecified) | 10.4 µM (active)
97 | Cc1cc(OCC(=O)N2CCN(c3ncccn3)CC2)ccc1Cl | inactive
98 | COC(=O)C1=C(c2cccc(OCc3ccccc3)c2)C[C@@H]2CC[C@H]1N2C(=O)NNCc1ccccc1 | 10.4 µM (active)
99 | Cc1nn(-c2ccccn2)c2c1C(c1ccncc1)C1=C(CC(C)(C)CC1=O)N2 (stereo unspecified) | 5.86 µM (active)
100 | CC(=O)Nc1ccc(N2C(=O)C3C4C=CC(CC4)C3C2=O)cc1 (stereo unspecified) | inactive
101 | O=C(CNC(=O)c1ccccc1Br)NNC(=O)c1cccs1 | inactive
